Laboratory results as given in PubChem BioAssay AID1117361 (Southern Research Institute, 2015).
The whole screen tested about 3,600 compounds, of which about 900 (25%) were called active. How the calls were made is not given here. Not all results are given here. Results with a measured potency or affinity are listed apart.

biological target: Protein Tat (Human immunodeficiency virus type 1 group M subtype B (isolate HXB2)) (UniProt P04608); assay: inhibitors of Tat binding to TAR RNA, dose response, counter-screen for Vif-APOBEC3G degradation inhibitor project, biochemical, fluorescence polarization, FAM-labeled TAR RNA (AID 1117361); conditions: outcome: dose series up to 100 µM unless noted; series mostly up to 100 µM

| Compound | outcome |
| --- | --- |
| O=C(NCc1ccncc1)c1ccc(Cn2cc(C(F)(F)F)ccc2=O)cc1 | inactive |
| CCc1ccc(NS(=O)(=O)c2cccs2)cc1 | inactive |
| CC(OC(=O)c1cccs1)C(=O)NCc1ccco1 (stereo not drawn) | inactive |
| COc1cccc(-c2nnc(SCC(=O)OC(C)C)n2N)c1 | inactive |
| O=C(c1ccco1)N(Cc1ccc([N+](=O)[O-])cc1)c1ccc(Cl)cc1 | inactive |
| O=C(c1ccco1)N(Cc1ccco1)c1ccc(O)cc1 | inactive |
| O=C(Cn1ncc(Cl)c(Cl)c1=O)c1ccc2c(c1)OCCO2 | inactive |
| CCCCCCC(=O)N(O)C1CC(=O)N(c2ccc(Br)cc2)C1=O (stereo not drawn) | inactive |
| Nc1nc(SCC(=O)OCc2ccccc2)[nH]c(=O)c1NC(=O)c1ccco1 | inactive |
| COc1ccc(Nc2ncc(F)c(N3CCOCC3)n2)cc1 | inactive |
| NS(=O)(=O)c1ccc(CCNC2CC(=O)N(Cc3ccccc3)C2=O)cc1 (stereo not drawn) | inactive |
| O=C1CC(Nc2ccc(N3CCOCC3)cc2)C(=O)N1CCc1ccccc1 (stereo not drawn) | inactive |
| O=S(=O)(N1CCCCC1)N1CCN(c2ccccc2F)CC1 | inactive |
| CCNC(=O)CC1C(=O)N(c2ccc(C)cc2)C(=O)N1CCc1ccc(OC)c(OC)c1 (stereo not drawn) | inactive |
| COc1cc(N2C(=O)C=CC2=O)ccc1N1C(=O)C=CC1=O | inactive |
| COc1ccc(CCN2C(=O)c3cccnc3C2=O)cc1OC | inactive |
| CN1CCN(/C=C(\C#N)S(=O)(=O)c2ccc(Cl)cc2)CC1 | inactive |
| S=C(NCc1ccccn1)Nc1ccc(Cl)c(Cl)c1 | inactive |
| O=C(NCc1ccc(F)cc1)C1CCC(CNc2c(N3CCCCC3)c(=O)c2=O)CC1 (stereo not drawn) | inactive |
| Cc1cc(C)cc(N(CC(=O)NCc2cccnc2)S(C)(=O)=O)c1 | inactive |
| CCSc1nnc(NC(=O)c2cccc3ccccc23)s1 | inactive |
| Cc1ccc(C(C)C)c(OCCN(C)C)c1 | inactive |
| Cc1cc(C)cc(CC2CC(=O)N(c3ccc4c(c3)OCCO4)C2=O)c1 (stereo not drawn) | inactive |

| Compound | outcome |
| --- | --- |
| COc1ccc(C2OC(=O)CC2C(=O)N2CCN(c3cc(Cl)ccc3C)CC2)cc1OC (stereo not drawn) | inactive |
| CCOC(=O)C(C#N)(Cc1ccc2ccccc2n1)Cc1ccc2ccccc2n1 | inactive |
| Cc1ccccc1NS(=O)(=O)c1ccc2[nH]cc(C(=O)N(C)Cc3ccco3)c(=O)c2c1 | inactive |
| CC1CCCCN1CCCNC(=O)C1CCN(c2nc3ccccc3o2)CC1 (stereo not drawn) | inactive |
| CCOc1ccc(Cl)cc1S(=O)(=O)N1CCN(c2ccc(F)cc2)CC1 | inactive |
| CCN(CC)c1ccc(NC(=O)c2ccco2)cc1 | inactive |
| O=C(Nc1ccc(COc2ccccc2)cc1)Oc1ccccc1N1CCOCC1 | inactive |
| O=C1CC(NCc2ccco2)C(=O)N1CCc1ccccc1 (stereo not drawn) | inactive |
| COc1ccccc1CNCC(=O)Nc1ccc(N2CCOCC2)cc1 | inactive |
| COc1ccccc1N1C(=O)CC(Sc2nccc(C)n2)C1=O (stereo not drawn) | inactive |
| O=C(CSc1ccc(Cl)cc1)c1ccco1 | inactive |
| O=[N+]([O-])c1ccc(-c2c[nH]c(=S)[nH]2)cc1 | inactive |
| CC1(C)OC(=O)C(=CNC(Cc2c[nH]c3ccccc23)C(=O)O)C(=O)O1 (stereo not drawn) | inactive |
| CC(C)(C)c1ccc(OCC(=O)NCCN2CCCC2)cc1 | inactive |
| Cc1ccc(S(=O)(=O)N2CCOCC2)cc1C(=O)Nc1nc2ccccc2[nH]1 | inactive |
| CC(NC(=O)c1ccco1)C1CCCO1 (stereo not drawn) | inactive |
| CC1(C)Cc2c(cnn2-c2ccccc2)C(NC(=O)CCCN2CCCCC2=O)C1 (stereo not drawn) | inactive |
| O=S(=O)(NCc1cn2ccsc2n1)c1cccs1 | inactive |
| Nc1cccc2c1C(=O)N(C(=O)/C=C/c1cccc(Br)c1)C2=O | inactive |
| COc1ccc(NC(=O)O/N=C/c2ccccc2Cl)cc1 | inactive |
| Cc1ccc(S(=O)(=O)N/N=C/c2ccc(OCC(=O)Nc3ccccc3Cl)cc2)cc1 | inactive |
| Cc1ccc(OCC(=O)NNC(=O)CCc2ccccc2)cc1 | inactive |
| COc1ccc(OC)c(NC(=O)CCN2CCC(C)CC2)c1 | inactive |

| Compound | outcome |
| --- | --- |
| COc1ccccc1N(C)S(=O)(=O)c1ccc(C(=O)NC(C)(C)C)cc1 | inactive |
| Cc1ccn(C(=O)c2cc3ccccc3oc2=O)n1 | inactive |
| COc1ccc(-n2ncc3c(N4CCC(C(N)=O)CC4)ncnc32)cc1 | inactive |
| Cc1ccc(C)c(-n2c(SCC(N)=O)nnc2-c2ccccn2)c1 | inactive |
| CCOc1ccc(-n2c(SCC(N)=O)nnc2-c2cccnc2)cc1 | inactive |
| CCOC(=O)CSc1nnc(CNC(=O)c2ccccc2OC)n1-c1ccc(OC)cc1 | inactive |
| Cc1cccc(-n2c(=O)cc(N3CCN(c4ccc(F)cc4)CC3)[nH]c2=O)c1 | inactive |
| CCCn1c(SCC(=O)c2cc(C)ccc2C)n[nH]c1=O | inactive |
| S=C1NC2(CCCCCC2)N=C1c1ccccc1 | inactive |
| Cc1ccc(C)c(/C(O)=C2/C(=O)C(=O)N(CCN3CCOCC3)C2c2ccco2)c1 (stereo not drawn) | inactive |
| COc1ccc(OC)c(NC(=O)CC2C(=O)NCCN2C(=O)Nc2cccc(Cl)c2)c1 (stereo not drawn) | inactive |
| O=C(O)C1CCN(S(=O)(=O)/C=C/c2ccccc2)CC1 | inactive |
| Cc1ccnc(N2CCC(C(=O)NNC(=O)c3ccccc3C)CC2)n1 | inactive |
| CCn1c(CNC(=O)Cc2ccc(OC)cc2)nnc1SCC(=O)Nc1ccc(C(=O)O)cc1 | inactive |
| Cc1nn(C(=O)c2cccnc2)c(C)c1C | inactive |
| COC(=O)Cc1c(C)nc2nc(-c3cccnc3)[nH]n2c1=O | inactive |
| O=C(NCc1ccco1)C1CCCN(S(=O)(=O)c2cccc3nsnc23)C1 (stereo not drawn) | inactive |
| c1ccc(SCc2nc3ccccc3[nH]2)cc1 | inactive |
| COc1cc(/C=C(\C#N)c2nc3ccccc3[nH]2)c([N+](=O)[O-])cc1OCc1ccccc1 | inactive |
| CC1(C)C2CCC1(CS(=O)(=O)Nc1cccc(S(N)(=O)=O)c1)C(=O)C2 (stereo not drawn) | inactive |
| COc1ccc(N2CCN(C(=O)c3c(-c4ccccc4)noc3C)CC2)cc1 | inactive |
| COc1ccc(NC(=O)c2c(OC)cccc2OC)c(OC)c1 | inactive |
| COc1ccc(OC)c(NC(=O)NCc2ccc(F)cc2)c1 | inactive |

| Compound | outcome |
| --- | --- |
| Cn1nc(CC(=O)NCCN2C(=O)CSC2=O)c2ccccc2c1=O | inactive |
| CCOc1ccc(-n2c(SCC(=O)Nc3cc(C)on3)nnc2-c2c[nH]c3ccccc23)cc1 | inactive |
| COc1cccc(NC(=O)Nc2nnc(N3C(C)CCCC3C)s2)c1 (stereo not drawn) | inactive |
| COC(=O)c1cc(=O)n(Cc2ccc3c(c2)OCO3)c(=Nc2ccc(F)c(Cl)c2)s1 | inactive |
| COCCn1c(SCC(=O)Nc2ccccc2F)nc2c([nH]c3ccccc32)c1=O | inactive |
| O=C(O)CN1C(=O)CSc2ccccc21 | inactive |
| COc1ccc(Nc2nc3ccccc3nc2-n2nc(C)cc2C)cc1 | inactive |
| COc1ccc(NC2=NC(C)(CO)CS2)cc1 (stereo not drawn) | inactive |
| CCOC(=O)C(C(=O)OCC)C(CC(=O)C1CC1)c1ccccc1 (stereo not drawn) | inactive |
| O=C(O)/C=C/C(=O)NNc1ncnc2ccccc12 | inactive |
| CCCCCCCCNc1ncnc2ccccc12 | inactive |
| O=C(CSc1nnc(CNC(=O)c2ccccc2F)o1)c1ccccc1 | inactive |
| CCc1ccccc1NC(=O)c1cc2ncc(Br)cn2n1 | inactive |
| COc1ccc(Br)c(C(=O)NC(C)(C)CO)c1 | inactive |
| O=[N+]([O-])c1ccc2c([N+](=O)[O-])ccc3c2c1CC3 | inactive |
| CCC(=O)Nc1cccc(-c2nc3ccccc3c(=O)o2)c1 | inactive |
| O=C(O)CSCc1c(F)cccc1Cl | inactive |
| CC(C(=O)NCC1CCCCC1)N(C)Cc1ccc(Br)cc1 (stereo not drawn) | inactive |
| O=S(=O)(O)c1cccc2c(N=Nc3ccc(O)c4ncccc34)cccc12 | inactive |
| O=C(c1ccccc1)c1ccc(OC(=O)N2CCOCC2)cc1 | inactive |
| CC(C)CCNC(=O)c1ccc2c(SCC(=O)O)c3c(nc2c1)CCC3 | inactive |
| O=C(c1ccc(-n2cnnn2)cc1)N1CCOCC1 | inactive |
| O=C(Nc1cccc(S(=O)(=O)N2CCCCC2)c1)c1ccc2c(=O)n3c(nc2c1)CCCCC3 | inactive |

| Compound | outcome |
| --- | --- |
| CCC(CC)C(=O)Nc1cccc(C(=O)N2CCOCC2)c1 | inactive |
| CCOC(=O)N1CCN(C(=O)c2ccc(NC(=O)c3ccc(C)cc3)cc2)CC1 | inactive |
| CCOC(=O)C1CCN(C(=O)c2ccc3snnc3c2)CC1 | inactive |
| O=C(NNC(=O)c1ccccc1-n1cccc1)c1ccc(Cl)c(Cl)c1 | inactive |
| CC(C)(C)NC(=O)c1cnn2c1NC(c1ccc(F)cc1)CC2C(F)(F)F (stereo not drawn) | inactive |
| CN(C)C=NC(=O)/C(C#N)=C1\CCc2ccccc2N1 | inactive |
| Nn1c(SCC(=O)NCCc2ccc(F)cc2)nnc1C1CCCCC1 | inactive |
| COc1ccccc1CNC(=O)CCS(=O)(=O)c1ccc2c(c1)CCCN2C(C)=O | inactive |
| CCOC(=O)Nc1ccc2c(CN3C(=O)NC4(CCCC4)C3=O)cc(=O)oc2c1 | inactive |
| Cc1ccc(N(CN2C(=O)C3CC=CCC3C2=O)C(=O)c2ccco2)cc1Cl (stereo not drawn) | inactive |
| CCc1[nH]nc2c1C1(CCN(C(=O)OCc3ccccc3)CC1)C(C#N)=C(N)O2 | inactive |
| Cc1[nH]c2ccccc2c1Cc1nnc(SCc2ccccc2)o1 | inactive |
| Cn1cc(CN2CCN(CCO)CC2)c(-c2ccc(Oc3ccccc3)cc2)n1 | inactive |
| CCc1c(O)nc(N2CCN(Cc3ccccc3)CC2)[nH]c1=O | inactive |
| O=c1ccccn1Cc1c(F)cccc1Cl | inactive |
| CCOC(=O)c1cnc(-c2ccccc2)nc1Oc1ccc(C)cc1 | inactive |
| CCOc1ccc(C(=O)N2CCCN(C(=O)c3ccc(OCC)cc3)CC2)cc1 | inactive |
| CCOc1ccccc1CNC(=O)Cn1c(=O)oc2ccccc21 | inactive |
| CCOC(=O)Cn1c(=O)n(CC(=O)OCC)c2ccccc21 | inactive |
| CCOc1ccccc1NC(=O)Cn1c(-c2ccc(Cl)cc2)noc1=O | inactive |
| CCOc1ccc(-n2c(C)nc(O)c2N=Nc2ccccc2)cc1 | inactive |
